Composite z-score, composite Z-score and z-score data for 6 molecules are collected here from PubChem BioAssay.

Active and inactive are the calls of the source.

Test [1] addresses Albumin (Bos taurus) (UniProt P02769). The experiment in a line: bovine serum albumin binders on microarray, profiling panel, artefact control for SMM control protein annotation, biochemical, small-molecule microarray, Alexa647 label, 635/667 nm fluorescence (AID 1118).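 Note: score merges 667 nm emission intensity and signal-to-noise per printed compound spot.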 The note with it: BSA-A647 binding, fluorescence 635 nm, higher = more signal.
Test [2] in a line: small-molecule microarray binders of probe aXIP, primary screen, biochemical, NeuroSMM set, 635/667 nm fluorescence (AID 1119).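 Note: probe is the protein aXip251-270 applied at 1 µg/mL to compound-printed slides; binding of probe to printed compounds measured as 667 nm fluorescence plus signal to noise.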 The settings on record: higher = more signal, called active from +8 up or from −8 down.
A short description of test [3]: small-molecule binders of probe aNOTCH3, primary screen, biochemical, small-molecule microarray, 635/667 nm fluorescence (AID 1120).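 Note: probe is a biotin-tagged antibody raised against NOTCH3 rather than NOTCH3 protein; score merges spot fluorescence near 667 nm with spot signal to noise.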 The note with it: higher = more signal.
Test [4] can be described thus: small-molecule binders of probe aNOTCH2, primary screen, biochemical, small-molecule microarray, 635/667 nm fluorescence (AID 1121).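 Note: score merges feature fluorescence read at 667 nm with its signal to noise.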 The note with it: higher = more signal.
In test [5] the target is Carbonic anhydrase 2 (Homo sapiens) (UniProt P00918). Description: CAII small-molecule binders, profiling panel, biochemical, small-molecule microarray, Alexa647-labelled CAII (AID 1122). The note with it: CAII-A647 binding fluorescence, higher = more signal.
The nature of test [6]: COS7 lysate on small-molecule microarray, probe aHis, 635 nm (AID 1123).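 Note: z-score combines 667nm fluorescence intensity with signal-to-noise per printed compound spot.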 The settings on record: COS7 cell lysate, fluorescence, higher = more signal.
Test [7] can be described thus: compound binding in COS7 lysate, probe aLAP1, primary screen, cell lysate, small-molecule microarray (AID 1124).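 Note: lysate comes from COS7 cells expressing LAP1 and is applied at 0.3 µg/mL; score merges spot fluorescence near 667 nm with signal-to-noise over triplicate slides.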 The note with it: probe aLAP1, fluorescence, higher = more signal.
In test [8] the test system is Sam68 (KHDRBS1). The experiment in a line: Sam68 small-molecule binders, primary screen, biochemical, small-molecule microarray, 635 nm fluorescence (AID 1125).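 Note: score merges 667 nm channel intensity with signal to noise over triplicate slides.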 The note with it: small-molecule microarray binding, higher = more signal.
In test [9] the test system is Chordin-like protein 2 (CHRDL2). Description: CHRDL2 small-molecule binders, primary screen, biochemical, small-molecule microarray, 635 nm fluorescence (AID 1126).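 Note: printed compound slides probed with Chrdl2 protein at 4 µg/mL for 1 h at 4 C; score merges 667 nm emission intensity with signal to noise over three replicate slides.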 The note with it: small-molecule microarray binding, fluorescence 635 nm; higher = more signal.
The target in test [10] is Concanavalin-A (Canavalia ensiformis) (UniProt P02866). The experiment in a line: ConA small-molecule binders, primary screen, artefact control for SMM control protein annotation, biochemical, small-molecule microarray, Alexa647 label, 635 nm (AID 1127).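 Note: z combines 667 nm emission intensity with signal-to-noise across three replicate slides.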 The note with it: ConA-A647 binding fluorescence, higher = more signal.
The nature of test [11]: anti-His antibody binders, primary screen, artefact control for SMM control protein annotation, biochemical, small-molecule microarray, 635 nm fluorescence (AID 1128).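 Note: score merges feature fluorescence with signal-to-noise for each printed compound spot.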 The note with it: anti-His Alexa647 antibody binding, higher = more signal.
The test system of test [12] is Human papillomavirus type 1a E7 protein (residues 1-88). Description: HPV1a E7 small-molecule binders, primary screen, biochemical, small-molecule microarray, residues 1-88, 635 nm (AID 1129). The settings on record: small-molecule microarray binding, fluorescence 635 nm; higher = more signal.
For test [13], the target named is Focal adhesion kinase 1 (Homo sapiens) (UniProt Q05397). The experiment in a line: small-molecule microarray binders of FAK, primary screen, biochemical, 635/667 nm fluorescence, BSA, DTT (AID 1130).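 Note: composite of spot emission at 667 nm and signal to noise over triplicate slides.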 The settings on record: PTK2 binding, 635 nm fluorescence, higher = more signal.
In test [14] the test system is Fibrinogen (Alexa647-labelled). The experiment in a line: fibrinogen binders on compound microarrays, profiling panel, artefact control for SMM control-protein annotation, biochemical, small-molecule microarray, 635/667 nm fluorescence (AID 1131).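 Note: z-score merges 667 nm fluorescence with per-spot signal-to-noise over triplicate slides.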 The note with it: fibrinogen-A647 binding fluorescence, higher = more signal.
The target of test [15] is Follistatin (Homo sapiens) (UniProt P19883). Description: follistatin binders on small-molecule microarrays, primary screen, biochemical, small-molecule microarray, 635/667 nm fluorescence (AID 1132). The settings on record: FST binding, 635 nm fluorescence, higher = more signal.
The target in test [16] is Fibroblast growth factor 2 (Homo sapiens) (UniProt P09038). The experiment in a line: FGF2 binders on small-molecule microarrays, primary screen, biochemical, small-molecule microarray, 635/667 nm fluorescence (AID 1133). The settings on record: small-molecule microarray binding, FGF2, fluorescence 635/667; higher = more signal.
Test [17] can be described thus: mitochondrial membrane potential change in A549 cells, profiling panel, cell-based, JC-1 fluorescence, basal, 24 h, 100 nL (AID 1138).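 Note: A549 lung adenocarcinoma cells under basal conditions with no added stimulus; test concentration not given here.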 The settings on record: higher = more signal.
The test system of test [18] is Lefty1. The experiment in a line: Lefty1 binders on small-molecule microarrays, primary screen, biochemical, small-molecule microarray, 635/667 nm fluorescence (AID 1139). The settings on record: small-molecule microarray binding, fluorescence 635/667; higher = more signal.
The test system of test [19] is wheat germ agglutinin (Triticum aestivum), Alexa647-labelled. Description: wheat germ agglutinin binders on compound microarrays, profiling panel, artefact control for SMM control-protein annotation, biochemical, small-molecule microarray, 635/667 nm fluorescence (AID 1140).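 Note: score merges 667 nm feature emission with signal to noise over triplicate slides.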 The settings on record: WGA-A647 binding, 635 nm fluorescence, higher = more signal.
Test [20] deals with Luciferin 4-monooxygenase (Photinus pyralis) (UniProt P08659). The experiment in a line: firefly luciferase enzyme inhibitors, primary screen, biochemical, luminescence, purified enzyme, 2006 set (AID 1141).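 Note: cell-free assay with purified firefly luciferase at 100 ng per well in PBS; test concentration not given here.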 The note with it: SteadyGlo luminescence, 30 min, higher = more signal, called active from +8 up or from −8 down.
Chain of Luciferin 4-monooxygenase (Photinus pyralis) (P08659 whole entry, looked up): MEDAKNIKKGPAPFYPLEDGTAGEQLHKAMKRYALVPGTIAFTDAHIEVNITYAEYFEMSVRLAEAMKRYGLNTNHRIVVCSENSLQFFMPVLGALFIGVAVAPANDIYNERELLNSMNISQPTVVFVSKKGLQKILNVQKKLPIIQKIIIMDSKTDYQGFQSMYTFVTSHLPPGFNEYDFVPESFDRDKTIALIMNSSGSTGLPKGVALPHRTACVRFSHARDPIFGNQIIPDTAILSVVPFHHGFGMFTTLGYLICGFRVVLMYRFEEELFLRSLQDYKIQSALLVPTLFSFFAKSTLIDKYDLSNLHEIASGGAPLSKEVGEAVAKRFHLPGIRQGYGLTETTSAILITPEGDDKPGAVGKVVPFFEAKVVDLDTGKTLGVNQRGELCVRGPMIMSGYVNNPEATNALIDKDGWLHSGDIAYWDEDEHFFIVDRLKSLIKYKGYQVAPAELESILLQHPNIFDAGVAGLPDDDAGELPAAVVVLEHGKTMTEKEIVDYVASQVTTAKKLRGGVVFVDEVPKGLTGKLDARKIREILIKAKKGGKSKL

Chain of Focal adhesion kinase 1 (Homo sapiens) (Q05397 whole entry, looked up): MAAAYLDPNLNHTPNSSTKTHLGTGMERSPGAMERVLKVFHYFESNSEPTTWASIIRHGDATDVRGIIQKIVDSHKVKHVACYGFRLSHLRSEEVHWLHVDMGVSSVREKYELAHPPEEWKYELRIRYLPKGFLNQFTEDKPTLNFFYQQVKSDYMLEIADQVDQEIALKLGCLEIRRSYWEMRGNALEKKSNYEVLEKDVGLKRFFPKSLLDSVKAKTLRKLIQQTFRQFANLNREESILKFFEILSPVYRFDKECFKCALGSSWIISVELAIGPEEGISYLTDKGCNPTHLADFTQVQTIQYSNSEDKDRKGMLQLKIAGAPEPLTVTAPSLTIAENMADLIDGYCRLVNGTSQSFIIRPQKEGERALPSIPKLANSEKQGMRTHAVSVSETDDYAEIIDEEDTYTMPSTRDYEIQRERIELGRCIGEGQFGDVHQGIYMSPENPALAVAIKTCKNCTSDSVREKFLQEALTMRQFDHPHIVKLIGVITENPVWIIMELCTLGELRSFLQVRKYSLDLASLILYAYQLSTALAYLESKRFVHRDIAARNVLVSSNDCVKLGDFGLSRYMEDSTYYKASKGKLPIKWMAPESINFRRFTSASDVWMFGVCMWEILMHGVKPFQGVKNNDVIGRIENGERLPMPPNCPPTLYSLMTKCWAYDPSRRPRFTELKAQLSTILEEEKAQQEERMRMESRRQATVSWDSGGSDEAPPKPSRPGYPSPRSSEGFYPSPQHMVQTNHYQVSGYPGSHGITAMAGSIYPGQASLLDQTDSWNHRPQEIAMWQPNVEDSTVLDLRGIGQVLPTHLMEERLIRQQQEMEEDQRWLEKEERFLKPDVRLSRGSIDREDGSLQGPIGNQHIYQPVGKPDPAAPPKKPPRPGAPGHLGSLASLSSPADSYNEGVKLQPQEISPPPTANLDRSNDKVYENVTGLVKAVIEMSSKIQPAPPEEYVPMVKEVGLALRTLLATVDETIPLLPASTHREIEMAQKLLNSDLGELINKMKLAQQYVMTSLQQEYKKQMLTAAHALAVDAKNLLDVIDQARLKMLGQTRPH
Chain of Fibroblast growth factor 2 (Homo sapiens) (P09038 whole entry, looked up): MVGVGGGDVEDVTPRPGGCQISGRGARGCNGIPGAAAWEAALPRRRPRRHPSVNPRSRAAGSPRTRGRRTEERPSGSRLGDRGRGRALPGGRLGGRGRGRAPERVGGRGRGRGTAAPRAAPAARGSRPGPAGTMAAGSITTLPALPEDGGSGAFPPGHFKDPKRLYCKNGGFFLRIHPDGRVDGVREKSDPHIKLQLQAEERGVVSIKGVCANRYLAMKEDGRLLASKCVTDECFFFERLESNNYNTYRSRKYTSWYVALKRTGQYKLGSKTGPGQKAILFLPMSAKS
Chain of Albumin (Bos taurus) (P02769 whole entry, looked up): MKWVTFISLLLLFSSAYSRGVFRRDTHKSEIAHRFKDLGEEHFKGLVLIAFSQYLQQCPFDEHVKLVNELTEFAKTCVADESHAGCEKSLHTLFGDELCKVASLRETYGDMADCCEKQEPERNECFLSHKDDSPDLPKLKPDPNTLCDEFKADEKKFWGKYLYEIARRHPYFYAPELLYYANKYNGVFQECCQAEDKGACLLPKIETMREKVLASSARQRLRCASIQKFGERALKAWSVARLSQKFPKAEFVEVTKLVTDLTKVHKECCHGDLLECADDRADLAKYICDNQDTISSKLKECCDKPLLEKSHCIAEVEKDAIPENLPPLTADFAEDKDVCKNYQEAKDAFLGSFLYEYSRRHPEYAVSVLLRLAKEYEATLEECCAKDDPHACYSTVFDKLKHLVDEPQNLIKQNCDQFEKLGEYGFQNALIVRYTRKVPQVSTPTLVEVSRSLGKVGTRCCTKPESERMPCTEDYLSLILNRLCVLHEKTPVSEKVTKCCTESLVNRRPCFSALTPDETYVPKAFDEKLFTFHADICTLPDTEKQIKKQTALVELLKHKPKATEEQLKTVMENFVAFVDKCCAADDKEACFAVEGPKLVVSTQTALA
Chain of Follistatin (Homo sapiens) (P19883 whole entry, looked up): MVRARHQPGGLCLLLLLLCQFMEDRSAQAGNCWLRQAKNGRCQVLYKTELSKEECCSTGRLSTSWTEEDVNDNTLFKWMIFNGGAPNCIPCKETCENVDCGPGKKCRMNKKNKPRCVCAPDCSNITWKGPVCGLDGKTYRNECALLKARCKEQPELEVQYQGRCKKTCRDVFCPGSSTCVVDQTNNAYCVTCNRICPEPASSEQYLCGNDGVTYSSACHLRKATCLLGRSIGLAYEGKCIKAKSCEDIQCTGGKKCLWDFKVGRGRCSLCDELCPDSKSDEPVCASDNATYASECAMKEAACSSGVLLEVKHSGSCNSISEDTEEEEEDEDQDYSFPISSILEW
Chain of Concanavalin-A (Canavalia ensiformis) (P02866 whole entry, looked up): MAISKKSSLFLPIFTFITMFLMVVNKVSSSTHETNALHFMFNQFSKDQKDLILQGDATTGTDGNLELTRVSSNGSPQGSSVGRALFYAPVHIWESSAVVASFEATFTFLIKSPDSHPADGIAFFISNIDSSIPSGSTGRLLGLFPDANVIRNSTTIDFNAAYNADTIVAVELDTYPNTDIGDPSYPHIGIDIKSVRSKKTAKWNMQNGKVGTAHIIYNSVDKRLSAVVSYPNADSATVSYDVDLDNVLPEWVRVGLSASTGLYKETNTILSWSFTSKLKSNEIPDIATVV

As to `C[C@H]1CC[C@H]2C(=O)N[C@H](Cc3ccccc3)C(=O)N2[C@@H]1c1ccccc1`, the composite z-score in test [1] was -0.456; in test [3] it was -0.177; in [4], -0.0811; in [5] it was -0.0975; in test [6], -0.227; in [7] it was -0.306. Further, the composite z-score is -0.824 in test [8]; 0.678 in test [9]; -0.126 in test [10]; -0.106 in test [11]; -0.138 in test [12]; 0.128 in test [13]. Besides, the composite z-score was -0.0797 in test [14]; 0.187 in test [15]; 0.831 in [16]; 0.426 in [18]; -0.112 in [19]. In addition, the composite Z-score in test [2] was 0.418 (inactive). In addition, the z-score was 0.514 in test [17] and -0.854 (inactive) in test [20].

For `OC[C@H]1O[C@H](C#Cc2ccccc2)C=C[C@@H]1O`, the composite z-score is 0.475 in [1]; -0.0647 in [3]; -0.101 in test [4]; -0.0795 in test [5]; 0.171 in test [6]; -0.647 in [7]. In addition, the composite z-score in test [8] is 0.0701; in test [9] it was 0.622; in [10] it was 0.341; in test [11], -0.0558; in test [12], 0.202; in test [13] it was 0.0213. Besides, the composite z-score came out at 0.624 in test [14]; 0.634 in [15]; 0.147 in test [16]; 0.409 in test [18]; 0.189 in test [19]. Further, the composite Z-score in test [2] is 0.131 (inactive). The z-score in [17] was 0.462; in test [20], -1.47 (inactive).

For the molecule `CCOC(=O)NN=C1C[C@@H](O)[C@@H](O)[C@@H]2[C@@H]3C(=O)N(C[C@@H]4CCCO4)C(=O)[C@@H]3CC[C@H]12`, the composite z-score is 0.34 in test [1]; -0.0057 in [3]; -0.15 in test [4]; -0.144 in [5]; 0.19 in [6]; 0.299 in [7]. Besides, the composite z-score in test [8] was found to be 0.31; in test [9] it was 0.245; in [10] it was 0.111; in test [11], 0.57; in [12], 0.317; in test [13] it was 0.43. In addition, the composite z-score in test [14] came out at 0.835; in [15], 0.308; in test [16], 0.342; in test [18] it was 0.293; in test [19], 0.0337. For the same molecule, in test [2], the composite Z-score was -0.161 (inactive). Besides, the z-score in test [17] is -0.311; in [20], 0.515 (inactive).

Consider `O=C1[C@H]2[C@H]3[C@H](O)[C@H](O)CC(=NOC[C@@H](O)COCc4ccco4)[C@@H]3CC[C@H]2C(=O)N1Cc1ccccc1`, for which the composite z-score in [1] is -0.123; in test [3], 0.121; in test [4], -0.102; in [5] it was 0.552; in [6], 0.654; in test [7], 0.173. Besides, the composite z-score was 1.3 in [8]; 1.4 in [9]; -0.193 in test [10]; 0.381 in test [11]; 1.26 in test [12]; 0.728 in test [13]. Moreover, the composite z-score in [14] was -0.956; in [15], 1.37; in [16], 0.962; in test [18], 0.941; in test [19], 0.265. The composite Z-score in [2] is -0.0662 (inactive). Further, the z-score was 0.0705 in [17] and 1.2 (inactive) in [20].

For `O=C1C2=CC[C@H]3C(=O)N(C[C@@H]4CCCO4)C(=O)[C@H]3[C@H]2[C@H](O)[C@@H]2O[C@H]12`, the composite z-score in test [1] is 0.335; in test [3], -0.183; in [4], -0.0928; in test [5], -0.145; in test [6] it was -0.534; in test [7] it was -0.246. Further, the composite z-score was determined as 0.244 in [8]; 0.362 in [9]; 0.397 in test [10]; 0.286 in test [11]; 0.611 in test [12]; 0.146 in test [13]. Also, the composite z-score in test [14] is -0.0182; in [15] it was 0.0235; in test [16] it was 0.0043; in test [18] it was 0.233; in test [19], -0.153. In [2], the composite Z-score was -0.275 (inactive). Also, the z-score in test [17] is 0.982; in test [20] it was -0.518 (inactive).

On to `CO[C@@H]1COC(=O)[C@H](CCSC)NC(=O)CC=C[C@@H](C)COC(=O)[C@@H]2CCCN2C(=O)CC=C[C@H]1C`, for which the composite z-score in test [1] was -1.43; in test [3] it was 0.0306; in [4] it was -0.199; in [5] it was -0.291; in [6], -0.462; in [7], -0.328. Moreover, the composite z-score is 0.34 in test [8]; 0.946 in test [9]; -0.353 in test [10]; 0.0289 in test [11]; 0.258 in [12]; -0.702 in [13]. Further, the composite z-score is -1.13 in [14]; 0.779 in [15]; 0.889 in [16]; 1.15 in [18]; -1.37 in [19]. The composite Z-score in test [2] is 0.605 (inactive). In addition, the figures for the z-score in test [17] and in test [20] were 0.215 and -0.0167 (inactive), respectively.
